WRN helicase inh = inhibitors of human WRN helicase; WRN helicase unwinding, fluorescent forked duplex, kinetic; Potency, µM (series often up to 114 µM), inactives show at the top dose activity change, negative = inhibition, most hits filed as inhibitors; actives 0.46% (n = 360,000); also: potency is read from the fitted curve at half-maximal effect; % is scaled to controls: 0 for no effect and ±100 for the full control effect; nearly all actives have a fitted effect of over 55% in size
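Kinetic red-fluorescence monitoring (525/598 nm) tracks WRN helicase activity after 100 nM fluorophore-quencher forked duplex and 2 mM ATP are added to 20 nM enzyme pretreated 15 min at room temperature with compound.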
PI5P4Ka inh = PI5P4K alpha (human) kinase inhibition; P48426; PI5P4Kalpha enzyme, ADP-Glo luminescence, 60 min; active compounds read low; max response, %; actives 1.2% (n = 330,000); AID 652105; active = max response of -50% or lower; inconclusive = between -30% and -50%; inactive = -30% or higher; also: value at the top dose of about 77 µM; % is scaled to controls: 0 for no effect and ±100 for the full control effect
Target sequence (P48426 whole entry, looked up): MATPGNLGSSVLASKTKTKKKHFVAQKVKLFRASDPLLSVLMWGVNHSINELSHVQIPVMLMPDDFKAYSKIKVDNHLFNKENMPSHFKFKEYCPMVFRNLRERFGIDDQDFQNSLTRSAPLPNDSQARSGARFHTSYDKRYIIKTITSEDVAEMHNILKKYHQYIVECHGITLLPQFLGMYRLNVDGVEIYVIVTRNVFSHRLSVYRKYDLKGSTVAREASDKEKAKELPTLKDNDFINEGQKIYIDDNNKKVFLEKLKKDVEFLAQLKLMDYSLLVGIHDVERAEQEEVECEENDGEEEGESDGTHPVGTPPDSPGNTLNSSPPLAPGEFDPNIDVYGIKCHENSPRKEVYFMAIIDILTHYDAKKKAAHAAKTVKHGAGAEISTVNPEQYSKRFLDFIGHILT
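Human PI5P4Kalpha with substrate in 0.038 M HEPES pH 7.4, 0.28 mM EGTA, 0.1% CHAPS, 5% DMSO; reaction started with 5 microM ATP (final), 60 min at room temperature. ADP formed read by ADP-Glo luminescence.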
PLK1 PBD block = PLK1 (human) polo-box domain binding inhibition; P53350; Plk1 PBD binding of FITC phosphopeptide, fluorescence polarization; Potency, µM, inactives show max response, negative = inhibition, usual class: inhibitors; actives 2.8% (n = 360,000); AID 720504; also: potency is read from the fitted curve at half-maximal effect; series mostly up to about 57 µM; % is scaled to controls: 0 for no effect and ±100 for the full control effect; nearly all actives have a fitted effect of over 65% in size
FEN1 inh = inhibitors of human flap endonuclease 1; Potency, µM (top dose mostly 114 µM), without a hit: at the highest dose activity change, negative = inhibition, most hits filed as inhibitors; AID 588795; actives 0.35% (n = 390,000); P39748; Recombinant FEN1 flap cleavage, fluorescence, 15 min; also: potency is read from the fitted curve at half-maximal effect; % is scaled to controls: 0 for no effect and ±100 for the full control effect; nearly all actives have a fitted effect of over 65% in size
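Potency values derive from four-parameter Hill fits of normalized qHTS data. The reaction used 10 nM FEN1 preincubated 15 min at room temperature with compound, then 50 nM DNA substrate, read at 0 and 15 min.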
TCR activator = activates T cell receptor signaling; Potency, µM (doses to about 9.22 µM), inactives show at the top dose activation of IL-2 secretion, most hits filed as activators; 330,000 tested, under 10 active; primary human leukocytes, anti-CD3, IL-2 HTRF, 48 h; AID 504894; also: % of control where 0% means no effect
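1) Mix primary human leukocytes, a-CD3 beads and compound. 2) Incubate 48 hr. 3) Add HTRF IL-2 reagents (a-IL-2-K, a-IL-2-d2).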
VDR inh = blocks the human vitamin D receptor | actives 0.93% (n = 400,000) | Potency, µM, inactives show max response, negative = inhibition, most hits filed as inhibitors | AID 504847 | VDR-SRC2-3 peptide fluorescence polarization, 2 h; also: potency is read from the fitted curve at half-maximal effect; % is scaled to controls: 0 for no effect and ±100 for the full control effect
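Inhibition of the VDR/SRC2-3 peptide interaction is quantified by fluorescence polarization. Compounds (23 nl, pintool) incubate with the reagents for 2 hours at ambient room temperature.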
Active calls of the source: *; ? = inconclusive; . = not tested or not shown; [ ] = another dose, or the depositor's remark. In the library only some 3.7% were active in any assay of this set; here they are far more common. Unless noted, calls follow the shape of the dose curve; as a rule, active = well fitted curve in the direction sought with a large enough effect; inconclusive = small, poorly fitted or top-dose-only effect, or another doubt; inactive = no such curve, though single readings can be large; an effect the other way counts as inactive or inconclusive.

SMILES	WRN helicase inh	PI5P4Ka inh	PLK1 PBD block	FEN1 inh	TCR activator	VDR inh
Cc1ccc(NC(=O)CCC(=O)c2cccs2)cc1	-4%	-8	0%	-4%	-8%	-8%
CC1=NOC(=O)/C1=C/c1ccc2c(c1)OCO2	-20%	-15	?	-12%	-3%	32µM*
O=C(NCCN1CCOCC1)c1ccc(Cl)c(Cl)c1	3%	0	0%	17%	-2%	3%
O=C(O)CCC(=O)Nc1ccc(F)cc1	-6%	-1	-10%	9%	-11%	6%
CC(C)Cc1nn2c(=O)cc(COC(=O)c3ccc4c(c3)OCO4)nc2s1	.	.	.	0%	.	11%
Cc1cccc(C)c1NC(=O)CSc1nnc(C)n1CC1CCCO1 (centres undefined)	5%[57.1 µM]	-4	24µM*	-2%	-4%	-6%
Cc1ccc(-c2cc(C(=O)Nc3ccc(S(=O)(=O)Nc4onc(C)c4C)cc3)c3ccccc3n2)cc1	1%[11.6 µM]	-13	34µM*	5%	3%	-6%
CC1(C)CC(=O)c2cc(NC(=O)c3ccccc3)c(=O)oc2C1	-5%	4	27µM*	1%	2%[46.1 µM]	-29%
CN(C)c1ccc(CNC(=O)CN2C(=O)CCn3nc(-c4cn(C)c5ccccc45)cc32)cc1	.	.	.	1%	.	13%
CCCN1CNc2c(c(=O)[nH]c(=S)n2CCc2c(C)cccc2C)C1	.	.	.	-2%	.	-6%
COc1ccc(NC(=O)c2c(NCc3ccc(C)o3)sc3c2CCC(C)C3)cc1 (centres undefined)	.	.	.	-5%	.	?
CCc1ccc(-c2cc3c(N4CCN(c5ccccc5)CC4)nccn3n2)cc1	.	.	.	8%	.	7%
C#CCOCCOCCOCCNc1nc(N2CCN(C(=O)CCCCCCCCCCNC(=O)[C@@H](CCC(=O)O)n3cc(CCCCCN)nn3)CC2)nc(N2CCN(C(=O)CCCCCCCCCCNC(=O)[C@H](CO)n3cc(CCCCCN)nn3)CC2)n1	-5%	-54*	-8%	-8%	-4%	-1%
CCOC(=O)C1=C(C)C(c2ccc(OC)cc2)NC(=S)N1 (centres undefined)	5%	-30	6µM*	2%	.	28µM*
CN1/C(=C\P(=O)(N(C)C)N(C)C)C(C)(C)c2ccccc21	50µM*	.	-8%	-17%	3%	15%
O=C(CCC(=O)N(CC(=O)NC1CCCCC1)CC1CCCO1)Nc1nccs1 (centres undefined)	12%	-8	27µM*	0%	-3%	-7%
O=C(/C=C/c1ccccc1)NCCSCc1ccccc1	-20%	-14	30µM*	0%	0%[46.1 µM]	?
CN1c2ccccc2C(C)(C)C12C=Nc1c(ccc3ccccc13)O2 (centres undefined)	?	11	-5%	-17%	0%	-19%
COc1cccc(NC(=O)c2ccc(CNS(=O)(=O)c3ccc4c(c3)C(C)(C)C(=O)N4C)cc2)c1	.	.	.	7%	.	7%
O=C(C[n+]1ccncc1)c1ccc(Br)cc1	.	.	.	0%	.	.
Cc1onc(-c2ccccc2Cl)c1C(=O)Nc1sc2c(c1C#N)CCC2	-35%	?	27µM*	?	0%	-11%
O=C1N=c2ccccc2=C1c1c(O)[nH]c2c(C(F)(F)F)cccc12	-5%	?	27µM*	6%	-6%	35µM*
CC(C)CNc1nc(N)c([N+](=O)[O-])c(N2CCCCCC2)n1	-1%[11.6 µM]	2	-2%	45µM*	-3%	0%
O=c1oc(-c2ccc(O)c(O)c2)cc2cc(O)cc(O)c12	50µM*	-66*	-2%	35µM*	3%	-7%
CS(=O)(=O)Nc1cccc(-c2cc(NC=O)c3ncc(-c4ccc(F)cc4)n3c2)c1	-31%	?	-19%	.	.	.
SMILES	WRN helicase inh	PI5P4Ka inh	PLK1 PBD block	FEN1 inh	TCR activator	VDR inh
CCOCCCNC(=O)C(c1ccc(C)cc1)N(Cc1ccc2c(c1)OCO2)C(=O)c1ccc(NC(C)=O)cc1 (centres undefined)	.	.	.	-19%	.	-5%
NC(=O)Cn1cnc2c(nnn2-c2ccc(F)cc2)c1=O	7%	5	27µM*	-4%	-3%	-18%
Cc1ccccc1NC(=O)/C(C#N)=C/c1ccc(Cl)cc1Cl	.	.	.	-21%	.	?
COc1ccc(C(=O)NNc2ccccc2)cc1	-11%	0	2%	-7%	2%[46.1 µM]	2%
COc1ccc(-c2nnc3ccc(SCC(=O)N4CCOCC4)nn23)cc1	-3%	-17	-32%	18%	-4%	-3%
O=C(CSc1ncnc2scc(-c3ccccc3)c12)Nc1ccc(C(=O)O)cc1	3%	-85*	-3%	2%	-5%	-10%
Cc1cc(C)nc(NS(=O)(=O)c2ccc(NC(=O)CSc3ncn[nH]3)cc2)n1	-32%	-21	27µM*	1%	2%	9%
COCCCNc1nc2c(-c3cccc(Br)c3)nnn2c2ccccc12	.	.	.	-11%	.	-8%
CNc1nc(-c2ccc3c(c2)OCO3)nc2ccccc12	.	.	.	.	.	1%
COc1cc(OC)cc(-c2nnc(SCC(=O)N3CCC(C)CC3)o2)c1	.	.	.	8%	.	-13%
N#Cc1c(NC(=O)CSc2nc(-c3ccco3)cc(C(F)(F)F)n2)sc2c1CCCC2	-1%	-10	21µM*	-4%	-6%	-23%
COC(=O)c1ccc(-n2cncn2)c([N+](=O)[O-])c1	-29%	-15	27µM*	2%	-8%	9%
COc1cc(NC(=O)COC(=O)CNC(=O)c2ccc(C)s2)cc(OC)c1	8%[57.1 µM]	-9	24µM*	-7%	-2%	-12%
O=c1c2c3c(sc2n2cnnc2n1-c1ccccc1)N(Cc1ccccc1)CCC3	0%	-20	30µM*	-10%	.	?
Cc1cccc(N2C(=O)c3cccc4c(N(C)CCO)ccc(c34)C2=O)c1	-16%	.	11µM*	-18%	-8%	-1%
Cc1cc(C)cc(NC(=O)CCCN2C(=O)C(c3ccccc3)Oc3cccnc32)c1 (centres undefined)	-7%	-13	24µM*	-11%	-3%	-15%
Cc1cccc(NC(=O)C2CCN(c3nnc(C)c4c(C)n(-c5ccccc5)nc34)CC2)c1C	.	.	.	-1%	.	5%
CC[C@H](C)[C@@H](NC(=O)O[C@H]1C(=O)c2cc(OC)ccc2O[C@@H]1c1ccc(OC)c(Br)c1)C(=O)OC	.	.	.	.	.	-1%
Nc1nc2c(s1)CCc1ccccc1-2	-1%	-7	?	-31%	-2%	?
CC[n+]1cccc(Br)c1	.	.	.	-10%	.	.
Cc1noc(NS(=O)(=O)c2ccc(NC(=O)CSc3nc4ccccc4s3)cc2)c1C	-20%	.	17µM*	0%	0%	?
NCCOB(c1ccccc1)c1ccccc1	.	.	.	.	.	14µM*
C=C(Cl)COc1ccc2c(CC)cc(=O)oc2c1	-3%	.	-9%	5%	-1%	-20%

Bioassay records deposited in PubChem by National Center for Advancing Translational Sciences (NCATS).
